Among the data in PubChem BioAssay (EPA / NIEHS) are AC50 and outcome values, retold here.

Read-out in experiment [1]: Thrombomodulin, THBD (gene 7056)
The experiment in a line: BSK_3C_Thrombomodulin: BioMAP Diversity Plus: 3C Assay for Thrombomodulin Biomarker Activity (AID 2283029). The note with it: primary human endothelial cells (HUVEC); actives raise or lower the signal. Summed up:
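Read-out is ELISA of thrombomodulin on human umbilical vein endothelium 24 h after chemical dosing. Gain or loss of signal is scored relative to DMSO. Overt cytotoxicity is checked in parallel cultures by sulforhodamine B staining.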

Read-out in experiment [2]: Urokinase-type plasminogen activator receptor (uPAR), PLAUR (gene 5329)
Put plainly: BSK_4H_uPAR: BioMAP Diversity Plus: 4H Assay for Urokinase-type plasminogen activator receptor (uPAR) Biomarker Activity (AID 2283030). The note with it: primary human endothelial cells (HUVEC); actives raise or lower the signal. The procedure, abridged:
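uPAR level read by ELISA on HUVEC cultures (BioMAP 4H) 24 h post-dosing, analyzed for gain or loss relative to DMSO. Parallel SRB staining assessed overt cytotoxicity.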

Read-out in experiment [3]: Human Leukocyte Antigen - DR isotype (HLADR), HLA-DRA (gene 3122)
Put plainly: BSK_BE3C_HLADR: BioMAP Diversity Plus: BE3C Assay for Human Leukocyte Antigen - DR isotype (HLADR) Biomarker Activity (AID 2283032). The note with it: primary human bronchial epithelial cells; actives raise or lower the signal. Summed up:
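ELISA read-out of HLA-DR on human lung bronchial epithelial primary cells, measured 24 h post-dosing. Both increases and decreases were scored relative to DMSO vehicle.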

Read-out in experiment [4]: Vascular cell adhesion molecule 1 (VCAM1), VCAM1 (gene 7412)
The experiment in a line: BSK_4H_VCAM1: BioMAP Diversity Plus: 4H Assay for Vascular cell adhesion molecule 1 (VCAM1) Biomarker Activity (AID 2283033).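 As to outcome: cell-surface VCAM-1 protein measured by ELISA.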 The note with it: primary human endothelial cells (HUVEC); actives raise or lower the signal. The procedure, abridged:
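ELISA read-out of VCAM-1 on human umbilical vein endothelium 24 hours after chemical dosing; gain or loss of signal was fitted relative to DMSO, with sulforhodamine B staining of parallel cultures flagging overt cytotoxicity.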

Read-out in experiment [5]: Interferon-gamma inducible Protein 10 (IP10), CXCL10 (gene 3627)
The experiment in a line: BSK_BE3C_IP10: BioMAP Diversity Plus: BE3C Assay for Interferon-gamma inducible Protein 10 (IP10) Biomarker Activity (AID 2283034). The note with it: primary human bronchial epithelial cells; actives raise or lower the signal. Summed up:
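Chemical is dosed onto human lung bronchial epithelial primary cells, cultures are incubated 24 h, and IP-10 is then quantified by ELISA. Gain or loss of signal is fitted in both directions relative to DMSO.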

Read-out in experiment [6]: Monokine induced gamma interferon (MIG), CXCL9 (gene 4283)
The experiment in a line: BSK_BE3C_MIG: BioMAP Diversity Plus: BE3C Assay for Monokine induced gamma interferon (MIG) Biomarker Activity (AID 2283035).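 As to outcome: MIG protein measured by ELISA in BE3C cultures after 24 h of dosing.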 The note with it: primary human bronchial epithelial cells; actives raise or lower the signal. The procedure, abridged:
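ELISA read-out of MIG in human lung bronchial epithelial primary cultures, 24 h post-dosing. Bidirectional curve fit vs DMSO baseline.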

Read-out in experiment [7]: Transforming growth factor beta 1 (TGFb1), TGFB1 (gene 7040)
Put plainly: BSK_BE3C_TGFb1: BioMAP Diversity Plus: BE3C Assay for Transforming growth factor beta 1 (TGFb1) Biomarker Activity (AID 2283036;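 as to outcome: TGF-b1 protein level measured by ELISA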). The note with it: primary human bronchial epithelial cells; actives raise or lower the signal. The procedure, abridged: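 Primary human lung bronchial epithelial cells; compound exposure 24 h; TGF-b1 by ELISA; bidirectional fit, DMSO baseline. Parallel SRB total-protein staining for cytotoxicity.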

Read-out in experiment [8]: Plasminogen activator inhibitor-1 (PAI1), SERPINE1 (gene 5054)
The experiment in a line: BSK_BE3C_PAI1: BioMAP Diversity Plus: BE3C Assay for Plasminogen activator inhibitor-1 (PAI1) Biomarker Activity (AID 2283037). The note with it: primary human bronchial epithelial cells; actives raise or lower the signal. Summed up:
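Primary human lung bronchial epithelial cells; chemical dosing; 24 h; PAI-1 measured by ELISA; bidirectional fit referenced to DMSO as negative control.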

Read-out in experiment [9]: urokinase plasminogen activator (uPA), PLAU (gene 5328)
The experiment in a line: BSK_BE3C_uPA: BioMAP Diversity Plus: BE3C Assay for urokinase plasminogen activator (uPA) Biomarker Activity (AID 2283038).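 As to outcome: uPA protein level quantified by ELISA in cell cultures; uPA read one day after compound addition.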 The note with it: primary human bronchial epithelial cells; actives raise or lower the signal. The procedure, abridged: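 ELISA for uPA on human primary bronchial epithelial cultures 24 h post-treatment, gain or loss against DMSO. Parallel SRB staining (0.1% after 10% TCA fixation, 560 nm) assessed overt cytotoxicity.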

Read-out in experiment [10]: Urokinase-type plasminogen activator receptor (uPAR), PLAUR (gene 5329)
The experiment in a line: BSK_BE3C_uPAR: BioMAP Diversity Plus: BE3C Assay for Urokinase-type plasminogen activator receptor (uPAR) Biomarker Activity (AID 2283039).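 As to outcome: uPAR protein level measured by ELISA on the cells; cells exposed to compound for one day before measurement.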 The note with it: primary human bronchial epithelial cells; actives raise or lower the signal. Summed up: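 Human bronchial epithelial primary cells; chemical exposure 24 h; uPAR by ELISA; bidirectional fit vs DMSO control.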

Read-out in experiment [11]: Interleukin-6 (IL6), IL6 (gene 3569)
The experiment in a line: BSK_CASM3C_IL6: BioMAP Diversity Plus: CASM3C Assay for Interleukin-6 (IL6) Biomarker Activity for (AID 2283040). The note with it: primary human coronary artery smooth muscle cells; actives raise or lower the signal.

Read-out in experiment [12]: Tissue plasminogen activator (tPA), PLAT (gene 5327)
The experiment in a line: BSK_BE3C_tPA: BioMAP Diversity Plus: BE3C Assay for Tissue plasminogen activator (tPA) Biomarker Activity (AID 2283041).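 As to outcome: tPA level quantified by ELISA one day after compound addition.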 The note with it: primary human bronchial epithelial cells; actives raise or lower the signal. Summed up: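 Primary human lung bronchial epithelial cultures receive test chemical; after 24 h, tPA is quantified by ELISA, and gain or loss of signal is fitted bidirectionally relative to DMSO baseline.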

Read-out in experiment [13]: Interleukin-8 (IL8), CXCL8 (gene 3576)
Put plainly: BSK_CASM3C_IL8: BioMAP Diversity Plus: CASM3C Assay for Interleukin-8 (IL8) Biomarker Activity (AID 2283042).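 Also: IL-8 protein level quantified by ELISA.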 The note with it: primary human coronary artery smooth muscle cells; actives raise or lower the signal.

Read-out in experiment [14]: Human Leukocyte Antigen - DR isotype (HLADR), HLA-DRA (gene 3122)
The experiment in a line: BSK_CASM3C_HLADR: BioMAP Diversity Plus: CASM3C Assay for Human Leukocyte Antigen - DR isotype (HLADR) Biomarker Activity (AID 2283043).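 Also: cell-surface HLA-DR protein level quantified by ELISA.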 The note with it: primary human coronary artery smooth muscle cells; actives raise or lower the signal.

Read-out in experiment [15]: Macrophage colony-stimulating factor (MCSF), CSF1 (gene 1435)
Put plainly: BSK_CASM3C_MCSF: BioMAP Diversity Plus: CASM3C Assay for Macrophage colony-stimulating factor (MCSF) Biomarker Activity (AID 2283044).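 Also: M-CSF protein amount quantified by ELISA after 24 h exposure.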 The note with it: primary human coronary artery smooth muscle cells; actives raise or lower the signal.

Read-out in experiment [16]: Low-density lipoprotein receptor (LDLR), LDLR (gene 3949)
Put plainly: BSK_CASM3C_LDLR: BioMAP Diversity Plus: CASM3C Assay for Low-density lipoprotein receptor (LDLR) Biomarker Activity (AID 2283045).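 Also: LDLR protein level on the cell surface quantified by ELISA.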 The note with it: primary human coronary artery smooth muscle cells; actives raise or lower the signal.

Read-out in experiment [17]: Monocyte Chemoattractant Protein-1 (MCP1), CCL2 (gene 6347)
Put plainly: BSK_CASM3C_MCP1: BioMAP Diversity Plus: CASM3C Assay for Monocyte Chemoattractant Protein-1 (MCP1) Biomarker Activity (AID 2283046).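 Also: MCP-1 level quantified by ELISA 24 h after dosing.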 The note with it: primary human coronary artery smooth muscle cells; actives raise or lower the signal.

A short description of experiment [18]: BSK_CASM3C_Proliferation: Cell Proliferation Assessment in the BioMAP Diversity Plus: CASM3C Assay (AID 2283047).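 Also: sulforhodamine B total protein stain as relative cell number at 560 nm; sub-confluent cells exposed 48 h before staining; fitted both ways against DMSO so gain or loss of cell number.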 The note with it: primary human coronary artery smooth muscle cells.
Read-out in experiment [19]: Monokine induced gamma interferon (MIG), CXCL9 (gene 4283)
The experiment in a line: BSK_CASM3C_MIG: BioMAP Diversity Plus: CASM3C Assay for Monokine induced gamma interferon (MIG) Biomarker Activity (AID 2283048).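 Also: MIG protein level measured by ELISA.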 The note with it: primary human coronary artery smooth muscle cells; actives raise or lower the signal.

Read-out in experiment [20]: Vascular endothelial growth factor receptor 2 (Homo sapiens) (UniProt P35968)
The experiment in a line: BSK_4H_VEGFRII: BioMAP Diversity Plus: 4H Assay for Vascular endothelial growth factor receptor 2 (VEGFR2) Biomarker Activity (AID 2283031).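 As to AC50: cell-surface VEGFR2 protein level quantified by ELISA.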 The note with it: primary human endothelial cells (HUVEC); actives raise or lower the signal. The procedure, abridged: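 Measured by ELISA after 24 h of compound treatment: VEGFR2 on primary human umbilical vein endothelial cells, fitted in both directions relative to DMSO. Parallel cultures received SRB staining (560 nm) for overt cytotoxicity.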

Activity calls are given as the source filed them. The calls were made as follows: active = hit-call score of the fitted dose curve at least 0.9, where 1 is the maximum; inactive = score below 0.9.

By AC50 is commonly meant the midpoint of the concentration-response curve, whichever way the signal moves.

Turning to `CC(=O)[O][Hg][c]1ccccc1`, the AC50 in experiment [1] was 3830 nM (active); in experiment [2], 1740 nM (active); in experiment [3], 355 nM (active); in experiment [4] it was 2370 nM (active); in [5] it was 940 nM (active); in experiment [6] it was 2010 nM (active). Besides, the AC50 in experiment [7] was 148 nM (active); in experiment [8], 1420 nM (active); in [9], 1060 nM (active); in experiment [10], 1800 nM (active); in experiment [11] it was 3560 nM (active); in experiment [12], 537 nM (active). Moreover, the AC50 in experiment [13] was 3600 nM (active); in [14] it was 580 nM (active); in experiment [15], 816 nM (active); in [16], 148 nM (active); in [17], 394 nM (active); in experiment [18], 148 nM (active). In addition, in experiment [19], the AC50 is 2050 nM (active).
In the case of `Oc1cccc2cccnc12`, the outcome in experiment [1], in [2], in experiment [20], in experiment [11], in experiment [13] and in experiment [15] was inactive. Moreover, the outcome in [16], in [17] and in [19] was inactive. Besides, the AC50 in experiment [3] is 3530 nM (active); in [4], 1960 nM (active); in experiment [6], 5470 nM (active); in experiment [7] it was 5430 nM (active); in experiment [8], 3450 nM (active); in experiment [9], 3440 nM (active). Besides, the AC50 was 4950 nM (active) in experiment [10], 2070 nM (active) in experiment [12], 3970 nM (active) in experiment [14] and 5500 nM (active) in [18].
Take `COC(=O)c1sccc1S(=O)(=O)NC(=O)Nc1nc(C)nc(OC)n1`: the result in [1], in [2], in [20], in [3], in [4] and in experiment [6] was inactive. Moreover, the outcome in experiment [7], in experiment [8], in [9], in experiment [10], in experiment [11] and in experiment [12] was inactive. Also, the result in [13], in experiment [14], in experiment [15], in [16], in experiment [17] and in [18] was inactive. Also, the result in experiment [19] was inactive.
For the compound `C[C@@H]1C[C@@H]([C@H](O)CC2CC(=O)NC(=O)C2)C(=O)[C@@H](C)C1`, the outcome in experiment [1] was inactive. Moreover, the AC50 is 4300 nM (active) in [2]; 8730 nM (active) in experiment [20]; 4950 nM (active) in experiment [3]; 17700 nM (active) in experiment [4]; 14400 nM (active) in experiment [6]; 2830 nM (active) in experiment [7]. Also, the AC50 was 1630 nM (active) in experiment [8]; 6450 nM (active) in experiment [9]; 4030 nM (active) in experiment [10]; 1270 nM (active) in experiment [11]; 2910 nM (active) in experiment [12]; 6030 nM (active) in experiment [13]. Besides, the AC50 is 1840 nM (active) in [14]; 4280 nM (active) in [15]; 791 nM (active) in experiment [16]; 9460 nM (active) in experiment [17]; 1630 nM (active) in experiment [18]; 1780 nM (active) in experiment [19].
